This is a sample that favours compounds with a hit; in the whole collection about 12% have one here.
JMJD2A Tudor: inhibitors of human JMJD2A Tudor domain; Potency, µM (top dose mostly 114 µM), usual class: inhibitors; AID 504339; AlphaScreen JMJD2A-Tudor / H3K4me3 peptide binding; 390,000 compounds, 4.4% hits; further: nearly all actives have a fitted effect of over 50% in size
PI5P4Ka inh: inhibitors of human PI5P4K alpha | PI5P4Kalpha enzyme, ADP-Glo luminescence, 60 min; active compounds read low | max response, % | 330,000 compounds, 1.2% hits; active means max response of -50% or lower; inconclusive means between -30% and -50%; inactive means -30% or higher; further: value at the top dose of about 77 µM
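ADP-Glo luminescence end-point after a 60 min room-temperature kinase reaction. PI5P4Kalpha and substrate in HEPES pH 7.4 buffer with EGTA, 0.1% CHAPS and 5% DMSO; ATP at 5 microM final.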
PLK1 PBD block: inhibitors of human PLK1 polo-box domain binding. Potency, µM, hits mostly inhibitors. Plk1 PBD binding of FITC phosphopeptide, fluorescence polarization. P53350. 360,000 compounds, 2.8% hits; further: series mostly up to about 57 µM; nearly all actives have a fitted effect of over 65% in size
BAZ2B inh: inhibitors of human BAZ2B bromodomain; Q9UIF8; Potency, µM (top dose mostly 114 µM), most hits filed as inhibitors; AID 504333; 360,000 compounds, 4.4% hits; AlphaScreen BAZ2B-H3K14Ac peptide displacement; further: nearly all actives have a fitted effect of over 60% in size
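Inhibition is scored as reduced AlphaScreen emission. The BAZ2B/b-H3(5-23)K14Ac complex (50 nM each) in PBS pH 7.4, 0.01% Tween-20 meets compound (up to 110 uM) for 30 min at RT before bead addition.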
G9a block: blocks human histone lysine methyltransferase G9a. Q96KQ7. AID 504332. Potency, µM (doses to about 102 µM), hits mostly inhibitors. 350,000 compounds, 8.8% hits. G9a H3K9 monomethylation, AlphaScreen, 2 h; further: nearly all actives have a fitted effect of over 75% in size
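Using a bead-based AlphaScreen, monomethylated H3K9 product from 2 h room-temperature reactions (G9a 20 nM, peptide 500 nM, SAM 20 uM) was detected with 0.5 ug/mL rabbit anti-H3K9me1 antibody.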
HP1b chromo inh: blocks HP1-beta chromodomain binding to methylated histone tails; AlphaScreen HP1-beta / biotin-H3K9me3 peptide binding; Potency, µM (doses to about 114 µM), most hits filed as inhibitors; 390,000 compounds, 0.56% hits; AID 540317; further: nearly all actives have a fitted effect of over 70% in size
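HP1-beta protein (50 nM final) preincubated 30 min at room temperature with biotinylated H3(1-18)K9me3 peptide (50 nM) in PBS pH 7.4, 0.01% Tween-20, then compound added for 30 min. AlphaScreen streptavidin donor/nickel chelate acceptor beads (10 ug/mL final), 30 min dark, luminescence read.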
Large screens that a line does not name were inactive. Unless noted, the call rests on the fitted dose curve; in most records, active means well fitted curve in the direction sought with a large enough effect; inconclusive means small, poorly fitted or top-dose-only effect, or another doubt; inactive means no such curve, though single readings can be large; an effect the other way counts as inactive or inconclusive.

Cc1ccc2c(c1)c(N=Nc1ccc([N+](=O)[O-])cc1)c(O)n2C	none
Cc1nc2nc(CNC(=O)c3cccc(F)c3)nn2c(C)c1CCC(=O)Nc1cccc(Cl)c1	none (no result: PI5P4Ka inh, PLK1 PBD block)
CCOc1ccc(-n2ccnc2SCC(=O)Nc2nc3ccc(C)cc3s2)cc1	none (no result: PI5P4Ka inh, PLK1 PBD block)
COc1ccc(C(C)=O)cc1CS(=O)(=O)CC(=O)O	G9a block 45µM
Cc1cc(-c2nc3ncccc3o2)ccc1NC(=O)c1ccc([N+](=O)[O-])o1	PI5P4Ka inh -58.2, PLK1 PBD block inconclusive (no result: BAZ2B inh, G9a block)
Cc1cc(Cl)c(OCCCSc2nc(C)cc(=O)[nH]2)c(Br)c1	none (no result: PI5P4Ka inh)
CC(C(=O)O)n1nnc2ccccc21 (stereo not drawn)	none (no result: G9a block)
COc1ccc(C(=O)OCC(=O)N(C)C2CCS(=O)(=O)C2)cc1Br (stereo not drawn)	none
COc1ccc(S(=O)(=O)N2CCN(Cc3ccccc3[N+](=O)[O-])CC2)cc1	JMJD2A Tudor 3.16µM, HP1b chromo inh inconclusive (no result: BAZ2B inh, G9a block)
O=C1OC(c2ccccc2)=C/C1=C/N1CCOCC1	G9a block 8.9µM (no result: PI5P4Ka inh)
COc1ccc(C(NC(=O)c2cc(OC)ccc2OC)c2ccccc2)cc1 (stereo not drawn)	none
COc1ccc(C2(CNC(=O)C(=O)Nc3ccc(C)cc3)CCOCC2)cc1	PLK1 PBD block 24µM
[O-]/[N+](=C\c1ccc(F)cc1)c1ccccc1	G9a block 7.94µM (no result: PI5P4Ka inh)
CC(C)(C)N(C(=O)Cn1nnc(-c2ccc(F)cc2)n1)C(C(=O)NC1CCCC1)c1ccncc1 (stereo not drawn)	G9a block 7.1µM
CSCC[C@H](NC(=O)NCc1ccccc1F)C(=O)O	G9a block 44.7µM
COc1ccc(N2CCN(CCCNC(=O)c3nnc(Cc4ccc(F)cc4)o3)CC2)cc1	BAZ2B inh 35µM (no result: PI5P4Ka inh, PLK1 PBD block)
O=C1c2cccc3cccc(c23)C(=O)N1OS(=O)(=O)c1ccc(Cl)cc1	none
Oc1cccc2oc(=S)[nH]c12	JMJD2A Tudor inconclusive (no result: BAZ2B inh, G9a block)
Cc1ccc(Nc2nc(-c3ccccc3)c(CC(=O)O)s2)cc1	PLK1 PBD block inconclusive, G9a block 45µM
N#CC1=C(N)OC2=C(C(=O)CCC2)C12CCN(C(=O)OCc1ccccc1)CC2	G9a block 50µM
COc1ccccc1CN1CCN(S(=O)(=O)c2ccc(C)cc2)CC1	JMJD2A Tudor 20µM, HP1b chromo inh inconclusive (no result: BAZ2B inh, G9a block)
CN(C)CCN(C(=O)c1cccc(N2C(=O)CCC2=O)c1)c1nc2ccc(Br)cc2s1	G9a block inconclusive
Nc1[nH]c(=S)[nH]c(=O)c1-c1ccccc1	JMJD2A Tudor 35µM, PLK1 PBD block inconclusive, G9a block inconclusive
CN1/C(=C\C(=O)CSc2cccc[n+]2[O-])C(C)(C)c2ccccc21	G9a block 10µM
CCOC(=O)c1ccc(NC(=O)c2csnn2)cc1	none (no result: PI5P4Ka inh, PLK1 PBD block)
NS(=O)(=O)c1ccc(-n2ncc3c(=O)[nH]c(SCC(=O)Nc4nccs4)nc32)cc1	G9a block 45µM
COc1ccccc1C(=O)N/N=C/c1ccc2c(c1)OCO2	none
COc1ccc(-c2nc(SCC(=O)NCCCc3ccccc3)n[nH]2)cc1	none (no result: PI5P4Ka inh, PLK1 PBD block)
C[C@]12CC[C@H](O)CC1=C[C@H](O)C1C2CC[C@@]2(C)C1CC[C@@]2(O)C#Cc1ccc(CN)cc1 (stereo partly drawn)	none (no result: BAZ2B inh, G9a block)

Compound activity from PubChem.
